# Data as given in PubChem BioAssay AID1839 (Johns Hopkins Ion Channel Center, 2009).
# Hit rate of the full screen: of about 2,400 compounds, about 220 (9.2%) were called active. Shown is part of a subset that was picked to be rich in actives. Unmarked numbers belong to inactive results.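 The calls were made as follows: active = signal change above the mean of dofetilide-free buffer controls plus 3 SD, so a positive margin; inactive = the rest.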
# Test: nonspecific flux effects in parental CHO-K1, confirmation, counter-screen for hERG block protection project, cell-based, CHO-K1 parental line, FluxOR thallium flux (AID 1839);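 also: compounds applied alone with no dofetilide to cells lacking hERG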
# Conditions: CHO-K1 parental cells, FluxOR thallium flux fluorescence; at 10 µM
row,SMILES,"signal change vs control minus 3*SD hit threshold (margin above threshold, higher = more increase)"
1,CC(Oc1ccc(Br)cc1)c1nc2c3ccccc3nc(=S)n2[nH]1 (stereo not drawn),-25%
2,CNC(=S)Nc1sc2c(c1C(=O)OC)CCC2,-15.1%
3,CC(=O)NC(CSC(CC(=O)c1ccco1)c1ccc(C)cc1)C(=O)O (stereo not drawn),-32.8%
4,O=C1NC(=S)SC1=C1CCCCCC1,26% (active)
5,CCn1c(=S)[nH]c2c(c1=O)C(C)(C)Cc1ccccc1-2,-6.7%
6,CCOc1ccc2nc(N3C(=O)/C(=C/c4ccc(Cl)cc4)NC3=S)sc2c1,-25%
7,CS(=O)(=O)N1CCN(c2ccccc2NC(=O)Nc2cccc(Cl)c2)CC1,-32.6%
8,C/C(Nc1cccc(F)c1)=C(/C#N)C(N)=O,-24.1%
9,CCOC(=O)/C(C)=N/NC(=O)c1ccc([N+](=O)[O-])cc1,-4.1%
10,COc1ccc(N2CCN(C(=S)Nc3cccc(OC)c3)CC2)cc1,-27%
11,COc1ccccc1/C=C1\SC(=S)N(NS(=O)(=O)c2ccc(C)cc2)C1=O,-41.8%
12,CCOC(=O)c1sc(NC(=O)c2ccccc2C(=O)O)c(C(=O)OCC)c1C,-19%
13,CC(C)(C)c1ccc(C(=O)NC(=S)Nc2nc3c(s2)CCCC3)cc1,-9.2%
14,Cc1ccc(-c2nc3ccc(Cl)cc3c(=O)n2O)cc1,38% (active)
15,Cc1cccc(NC(=S)N/N=C2\CC(C)(C)Oc3ccc(O)cc32)c1,-19.7%
16,NC(=O)C1CCN(C(=O)CCC(=O)c2ccc(F)cc2)CC1,-28.7%
17,CC1CCC(n2c(=S)[nH]c3ccccc3c2=O)CC1 (stereo not drawn),23.6% (active)
18,COC(=O)C1=C(C)N(CC2CCCO2)C(=O)/C1=C\c1ccc(O)cc1 (stereo not drawn),-14.9%
19,CC(=O)c1c(C)c2c(n1CCN(C)C)CCCC2,-15.9%
20,CCOc1ccc(CC(C(N)=O)C(N)=O)cc1,-32.5%
21,COc1cc(NC(=O)c2ccccc2)c(OC)cc1NC(=O)Cc1ccc(Br)cc1,-10.9%
22,Cc1ccc(C(=O)N2CCN(c3ccccc3)CC2)cc1S(=O)(=O)N1CCCC1,-7.2%
23,COC(=O)c1ccc(-n2c(C)nc(=O)c(-c3ccccc3)c2C)cc1,-20.1%
24,CCC1(c2ccc(Cl)cc2)NC(=S)N(c2ccc(C)cc2)N1 (stereo not drawn),18.9% (active)
25,NC(=O)c1nn2c(C(F)(F)F)cc(-c3ccccc3)nc2c1Br,-26%
26,Cc1cccc(NC(=O)C(=O)NNC(=O)c2ccc(C(C)(C)C)cc2)c1,44.5% (active)
27,CC(Nc1ccc(F)cc1)=[N+](C)CCNS(=O)(=O)c1ccc(Cl)cc1,-34.8%
28,Cc1ccc(C(=O)Nc2nc3ccccc3c(=O)s2)cc1,-16.6%
